{"source": "PubChem BioAssay", "data": [{"target": "Neurogenic locus notch homolog protein 3 (Homo sapiens) (UniProt Q9UM47)", "sequence (Q9UM47 whole entry, looked up)": "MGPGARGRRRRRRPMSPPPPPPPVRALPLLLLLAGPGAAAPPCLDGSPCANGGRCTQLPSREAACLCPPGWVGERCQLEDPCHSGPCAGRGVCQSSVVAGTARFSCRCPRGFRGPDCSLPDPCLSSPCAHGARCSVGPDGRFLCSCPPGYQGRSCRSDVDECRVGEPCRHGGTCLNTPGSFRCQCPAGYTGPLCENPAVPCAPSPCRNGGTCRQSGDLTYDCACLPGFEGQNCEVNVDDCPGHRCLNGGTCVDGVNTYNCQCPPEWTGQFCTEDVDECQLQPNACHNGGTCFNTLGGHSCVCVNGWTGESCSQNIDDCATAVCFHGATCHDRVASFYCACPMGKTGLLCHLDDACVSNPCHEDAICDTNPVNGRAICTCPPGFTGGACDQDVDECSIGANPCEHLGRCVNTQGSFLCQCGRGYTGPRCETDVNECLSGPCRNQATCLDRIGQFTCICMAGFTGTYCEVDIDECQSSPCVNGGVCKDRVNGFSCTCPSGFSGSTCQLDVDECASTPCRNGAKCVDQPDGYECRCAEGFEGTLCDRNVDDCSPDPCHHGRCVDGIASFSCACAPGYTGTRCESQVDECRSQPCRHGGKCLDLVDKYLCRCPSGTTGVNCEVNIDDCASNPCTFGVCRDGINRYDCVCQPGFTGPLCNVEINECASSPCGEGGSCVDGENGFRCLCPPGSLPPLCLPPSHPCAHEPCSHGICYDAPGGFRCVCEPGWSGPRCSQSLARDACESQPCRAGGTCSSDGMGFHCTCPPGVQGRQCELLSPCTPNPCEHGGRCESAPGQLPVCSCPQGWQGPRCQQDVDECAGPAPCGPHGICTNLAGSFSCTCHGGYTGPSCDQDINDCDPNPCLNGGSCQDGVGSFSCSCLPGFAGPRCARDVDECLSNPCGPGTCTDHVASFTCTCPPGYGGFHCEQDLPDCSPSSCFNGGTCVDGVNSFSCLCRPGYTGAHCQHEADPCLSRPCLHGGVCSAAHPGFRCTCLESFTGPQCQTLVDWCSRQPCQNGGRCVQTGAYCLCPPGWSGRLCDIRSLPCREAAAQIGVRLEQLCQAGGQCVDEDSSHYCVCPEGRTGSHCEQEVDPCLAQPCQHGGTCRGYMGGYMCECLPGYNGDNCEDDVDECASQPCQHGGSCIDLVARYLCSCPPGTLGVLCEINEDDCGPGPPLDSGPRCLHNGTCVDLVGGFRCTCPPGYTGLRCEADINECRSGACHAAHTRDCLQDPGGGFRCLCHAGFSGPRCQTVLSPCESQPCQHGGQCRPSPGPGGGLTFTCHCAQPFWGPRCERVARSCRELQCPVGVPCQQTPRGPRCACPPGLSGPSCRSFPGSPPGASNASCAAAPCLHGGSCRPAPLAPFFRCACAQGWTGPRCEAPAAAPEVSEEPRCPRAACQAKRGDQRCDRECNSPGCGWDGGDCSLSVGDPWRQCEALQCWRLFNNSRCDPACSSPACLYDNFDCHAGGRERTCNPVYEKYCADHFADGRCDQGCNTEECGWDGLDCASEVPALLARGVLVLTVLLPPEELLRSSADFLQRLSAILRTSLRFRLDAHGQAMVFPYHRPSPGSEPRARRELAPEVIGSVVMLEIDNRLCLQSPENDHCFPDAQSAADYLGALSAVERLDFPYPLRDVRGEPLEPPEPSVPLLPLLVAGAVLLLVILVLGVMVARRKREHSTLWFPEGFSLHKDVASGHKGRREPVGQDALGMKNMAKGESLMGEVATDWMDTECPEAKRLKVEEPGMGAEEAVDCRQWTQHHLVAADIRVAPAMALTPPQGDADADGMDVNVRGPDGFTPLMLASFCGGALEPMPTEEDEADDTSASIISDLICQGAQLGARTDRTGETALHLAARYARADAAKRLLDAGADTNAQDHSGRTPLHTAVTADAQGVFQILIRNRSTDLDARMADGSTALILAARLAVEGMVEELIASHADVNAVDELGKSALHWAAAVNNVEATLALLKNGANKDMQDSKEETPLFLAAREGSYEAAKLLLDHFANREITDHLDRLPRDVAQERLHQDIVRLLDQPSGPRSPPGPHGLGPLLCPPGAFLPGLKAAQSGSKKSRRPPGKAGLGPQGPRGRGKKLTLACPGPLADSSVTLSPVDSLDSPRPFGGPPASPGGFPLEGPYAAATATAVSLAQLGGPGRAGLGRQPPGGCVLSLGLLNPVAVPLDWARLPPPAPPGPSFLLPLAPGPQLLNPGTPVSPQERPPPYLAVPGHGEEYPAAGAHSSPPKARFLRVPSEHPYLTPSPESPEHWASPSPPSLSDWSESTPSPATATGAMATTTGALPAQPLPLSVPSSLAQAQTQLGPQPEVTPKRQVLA", "assay": "NOTCH3 binders on small-molecule microarray, primary screen, biochemical, 635/667 nm fluorescence (AID 1096)", "settings": "NOTCH3 binding, 635 nm fluorescence, higher = more signal", "values": [{"smiles": "COC(=O)c1c(CC[C@@H](CO)NC(=O)NCCc2c[nH]c3ccccc23)oc(C(=O)Cc2ccccc2)c1C(=O)OC", "composite z-score": 0.316}, {"smiles": "CC(C)[Si](C#CCCCC#N)(Oc1ccccc1Br)C(C)C", "composite z-score": 0.653}, {"smiles": "COc1cc(CO)cc(I)c1O[C@H]1C=C(C(=O)NCCO)C[C@@H](N(C(=O)c2cc3ccccc3oc2=O)C2CCCCCC2)[C@@H]1O", "composite z-score": 0.383}, {"smiles": "C=CCC(OC(C)=O)[C@@H]1[C@@H](N(Cc2ccc(-c3cccc(C(F)(F)F)c3)o2)C(=O)c2cccc3ccccc23)c2cc(OCCCO)ccc2N1C(=O)Cc1ccc2ccccc2c1", "note": "(stereo partly specified)", "composite z-score": 0.0384}, {"smiles": "CC(c1ccccc1)C(O)C1C=CC2C(=O)N(C)C(=O)C2N1NC(=O)OC(C)(C)C", "note": "(stereo unspecified)", "composite z-score": 1.05}, {"smiles": "COc1ccc(CCNC(=O)[C@@]2(C)c3ccccc3C(=O)N(c3ccc(C)cn3)[C@H]2c2ccc(CO)cc2)cc1", "composite z-score": -0.736}, {"smiles": "C#CCNCc1ccccc1", "composite z-score": 0.527}, {"smiles": "CC[C@@H]1C=C(C(=O)O)[C@H](c2ccc(C)cc2)N1S(=O)(=O)c1ccc(C)cc1", "composite z-score": 0.939}, {"smiles": "COCCCNC(=O)[C@@H]1c2ccccc2C(=O)N(Cc2ccccc2OC)[C@H]1c1ccc(CO)cc1", "composite z-score": 0.876}, {"smiles": "C=CCOC(=O)[C@H]1[C@@H]2C(=O)O[C@@H](c3ccccc3)[C@@H](c3ccccc3)N2[C@@H](c2ccc(OCCOC(=O)[C@@H]3C[C@@H]4C(=O)N5CCC[C@H]5C(=O)N4[C@@H]3c3cccc(OCCO)c3)cc2)[C@]12C(=O)Nc1ccc(I)cc12", "composite z-score": 1.08}, {"smiles": "CC(=O)NCCCC[C@@H]1NC(=O)[C@H]2C[C@@H](C(=O)O)[C@@H](c3ccc(O)cc3)N2C1=O", "composite z-score": 1.04}, {"smiles": "CCCC=C(CCC)[C@@H](NS(=O)(=O)c1ccc(Cl)cc1)c1ccc(C(=O)OC)cc1", "composite z-score": -1.6}, {"smiles": "[N-]=[N+]=NCc1ccccc1[C@@H]1OC(c2ccc(OCCCO)cc2)=N[C@]1(CCS(=O)(=O)c1ccccc1)C(=O)N1CCCCC1", "composite z-score": 1.02}, {"smiles": "C=CCC(OC(C)=O)[C@@H]1[C@@H](N(Cc2ccc(-c3ccccc3)cc2)C(=O)Cc2ccc(F)cc2)c2cc(OCCCO)ccc2N1C(=O)c1ccc2ccccc2c1", "note": "(stereo partly specified)", "composite z-score": 0.147}, {"smiles": "CCCCCCCCCCC(O)C1C=CC2C(=O)NC(=O)C2N1Nc1ccc(Cl)cc1Cl", "note": "(stereo unspecified)", "composite z-score": 0.102}, {"smiles": "COc1ccc([Si](C)(C)[C@@H]2[C@@H](CCn3cc(CCO)nn3)O[C@]3(C(=O)N(Cc4cccc(N5C(=O)c6cccc7cccc5c67)c4)c4ccccc43)[C@H]2C)cc1", "composite z-score": 0.903}, {"smiles": "COCCCNC(=O)[C@@]1(CCS(=O)(=O)c2ccccc2)N=C(c2ccc(OCCCO)cc2)O[C@H]1c1ccccc1N=[N+]=[N-]", "composite z-score": 1.07}, {"smiles": "O[C@@H](Cc1ccccc1)[C@@H](/C=C/C1CC1)NCc1cccc(Cl)c1", "composite z-score": -0.419}, {"smiles": "CCC(CC)C(O)C1C=CC2C(=O)N(c3ccccc3)C(=O)C2N1Nc1ccccc1", "note": "(stereo unspecified)", "composite z-score": 1.07}, {"smiles": "COC(=O)[C@@]1(Cc2ccccc2)[C@H]2c3cc(C(=O)N4CCCC4)n(Cc4ccc(O)c(OC)c4)c3C[C@H]2CN1C(=O)c1ccccc1", "composite z-score": 0.79}, {"smiles": "COCCCNC(=O)[C@@]1(Cc2ccccc2CN=[N+]=[N-])N=C(c2ccc(OCCCO)cc2)O[C@H]1c1ccccc1CN=[N+]=[N-]", "composite z-score": 0.885}, {"smiles": "COc1ccc(-c2cc3c(c(Cc4ccccc4)n2)[Si](C(C)C)(C(C)C)OC3)cn1", "composite z-score": -0.459}, {"smiles": "CC(C)(C)OC(=O)CC[C@]1(C(=O)NCCN2CCOCC2)COC(c2ccc(OCCCO)cc2)=N1", "composite z-score": 1.03}, {"smiles": "CC(C)[Si](C#CCCCC#N)(O[C@H](c1ccccc1)c1cn(Cc2cccc(Cl)c2)nn1)C(C)C", "composite z-score": 1.13}, {"smiles": "COc1ccc(C(=O)Nc2ccc(CN3C(=O)[C@]4(O[C@H](CC(=O)N5CCC[C@H]5CO)[C@@H]([Si](C)(C)c5ccc(OC)cc5)[C@@H]4C)c4ccccc43)cc2)cc1", "composite z-score": 1.1}, {"smiles": "CC(C)(C)OC(=O)CC[C@@]1(C(=O)N2CCCCC2)N=C(c2ccc(OCCCO)cc2)O[C@@H]1c1ccccc1", "composite z-score": 1.12}, {"smiles": "O=C1NC(=O)C2C1C=CC(C(O)C1CC=CCC1)N2Nc1ccccn1", "note": "(stereo unspecified)", "composite z-score": 0.328}, {"smiles": "[N-]=[N+]=Nc1ccccc1C[C@]1(C(=O)N2CCCCC2)COC(c2ccc(OCCCO)cc2)=N1", "composite z-score": 1.08}, {"smiles": "COc1ccc([Si](C)(C)[C@@H]2[C@@H](CC(=O)N3Cc4ccccc4C[C@H]3CO)O[C@]3(C(=O)N(Cc4cccc(N5CCC5=O)c4)c4ccccc43)[C@H]2C)cc1", "composite z-score": 0.87}, {"smiles": "O=C1C[C@@](C(=O)NCc2ccccc2)(c2ccc([N+](=O)[O-])cc2)[C@@H](c2ccc(CO)cc2)N1CC12CC3CC(CC(C3)C1)C2", "composite z-score": 1.15}, {"smiles": "CC=CC(O)C1C=CC2C(=O)N(C)C(=O)C2N1N(c1ccccc1)c1ccccc1", "note": "(stereo unspecified)", "composite z-score": 0.0161}, {"smiles": "C=C(CCCC)C(=O)CC[C@H](OC(=O)c1cccnc1)c1ccc(OCCO)cc1", "composite z-score": -0.364}, {"smiles": "CCOC(=O)C1=CCC(c2ccc(F)cc2)N(S(=O)(=O)c2ccc(C)cc2)C1", "note": "(stereo unspecified)", "composite z-score": 0.284}, {"smiles": "O=C1OCCC=C[C@H]2OC34C=CCN(Cn5nnc6ccccc65)C(=O)[C@H]3N(CCO)C(=O)[C@@H]4C12", "note": "(stereo partly specified)", "composite z-score": -0.491}, {"smiles": "CC(c1ccccc1)C(O)C1C=CC2C(=O)N(c3ccccc3)C(=O)C2N1Nc1ccccc1", "note": "(stereo unspecified)", "composite z-score": 1.05}, {"smiles": "NCCCCCNC(=O)[C@H]1C[C@H]2C(=O)N3CCC[C@H]3C(=O)N2[C@H]1c1ccc(O)cc1", "composite z-score": 0.573}]}]}
